Data on ten compounds can be found in PubChem BioAssay (EPA / NIEHS).

Assay [1] addresses rat Glutamate, AMPA Site (AMPA), Gria1 (gene 50592) (UniProt P19490). Nature of the assay: NVS_LGIC_rAMPA: NovaScreen (NVS) Ligand-Gated Ion Channel Assay for rat Glutamate, AMPA Site (AMPA) (AID 2283324). The essentials:
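Screening at 25 uM in duplicate preceded concentration series reaching 50 uM for qualifying compounds. Radioligand displacement on rat forebrain membranes, 1 h, filter-based scintillation readout; reduced binding relative to DMSO.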

Assay [2] addresses rat Gamma-Aminobutyric Acid Type A Receptor, Non-Selective (GABAR-NonSelective), Gabra1 (gene 29705) (UniProt P62813). Nature of the assay: NVS_LGIC_rGABAR_NonSelective: NovaScreen (NVS) Ligand-Gated Ion Channel Assay for rat Gamma-Aminobutyric Acid Type A Receptor, Non-Selective (GABAR-NonSelective) (AID 2283326). In outline:
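Compounds were first screened in duplicate at 25 uM, with actives run as singleton concentration series (max 50 uM). Binding of a radioligand to rat whole-brain GABA-A preparation was measured by filtration and scintillation counting after 1 h, DMSO baseline.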

In assay [3] the target is rat Glutamate, NMDA Agonist Site (GluNMDA), Grin1 (gene 24408) (UniProt P35439). Nature of the assay: NVS_LGIC_rGluNMDA_Agonist: NovaScreen (NVS) Ligand-Gated Ion Channel Assay for rat Glutamate, NMDA Agonist Site (GluNMDA) (AID 2283327). In outline:
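Radioligand displacement at the agonist site on rat forebrain membrane preparations, read by filter scintillation after 1 h. Chemicals were first run at 25 uM in duplicate; those passing threshold were titrated to a 50 uM maximum.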

For assay [4], the target named is Voltage-gated inwardly rectifying potassium channel KCNH2 (Homo sapiens) (UniProt Q12809). Nature of the assay: NVS_IC_hKhERGCh: NovaScreen (NVS) Ion Channel Assay for human Potassium Channel ERG (KhERGCh) (AID 2283333). In outline:
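Membranes from CHO cells expressing human ERG; displacement of radioligand measured by filtration and scintillation after 0.75 h. Single-concentration duplicate screen at 25 uM, then concentration-response for actives; DMSO baseline.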

Assay [5] addresses Small conductance calcium-activated potassium channel protein 1 (Rattus norvegicus) (UniProt P70606). Nature of the assay: NVS_IC_rKCaCh: NovaScreen (NVS) Ion Channel Assay for rat Potassium Channel, Ca2+ Act., VI (KCaCh) (AID 2283336). The essentials: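 Filter-based scintillation counting of radioligand bound to rat forebrain membrane preparations, measured 1 h after compound addition. Primary screen used 25 uM in duplicate, with concentration-response follow-up; signal decrease relative to DMSO marks activity.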

A short description of assay [6]: NVS_IC_rCaBTZCHL: NovaScreen (NVS) Ion Channel Assay for Calcium Channel, Type L, Benzothiazepine Site (CaBTZCHL) (AID 2283337). The essentials:
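Rat cortical membrane preparation, cell-free. Radioligand displaced by test chemical; 1.5 h incubation; filtration, scintillation count. DMSO = negative control/baseline. Primary: duplicate, 25 uM; secondary: concentration series.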

The target in assay [7] is rat Glutamate, MK-801 Agonist Site (GluNMDA_MK801), Grin1 (gene 24408) (UniProt P35439). Nature of the assay: NVS_LGIC_rGluNMDA_MK801_Agonist: NovaScreen (NVS) Ligand-Gated Ion Channel Assay for rat Glutamate, MK-801 Agonist Site (GluNMDA_MK801) (AID 2283340). In outline:
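Rat forebrain membrane preparation; MK-801-site radioligand binding read by filtration and scintillation after 1.5 h. Single-point 25 uM duplicate screen, followed by singleton concentration series to 50 uM max; DMSO baseline.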

Assay [8] deals with guinea pig Histamine Receptor (H2), gene 100729734. Nature of the assay: NVS_GPCR_gH2: NovaScreen (NVS) G Protein-Coupled Receptor Assay for guinea pig Histamine Receptor (H2) (AID 2283342). In outline: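 Guinea pig striatal membrane preparation with specific radioligand; bound counts measured by filtration and scintillation 1 h post-dosing, DMSO as baseline. Chemicals passing a 25 uM duplicate screen were titrated to a 50 uM maximum.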

For assay [9], the target named is human Constitutive Androstane Receptor (CAR), NR1I3 (gene 9970) (UniProt Q14994). Nature of the assay: NVS_NR_hCAR_Antagonist: NovaScreen (NVS) Nuclear Receptor Binding Assay for human Constitutive Androstane Receptor Antagonism (CAR) (AID 2283344). The essentials:
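Single 25 uM duplicate primary screen, with concentration-series follow-up on actives. Cell-free binding format run in antagonist mode, TR-FRET signal taken 1 h post-dose; activity is signal loss relative to DMSO.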

In assay [10] the target is human Peripheral-type Benzodiazepine Receptor (PBR), TSPO (gene 706) (UniProt P30536). Nature of the assay: NVS_MP_hPBR: NovaScreen (NVS) Membrane Protein Assay for human Peripheral-type Benzodiazepine Receptor (PBR) (AID 2283331).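 Note: hits reduce radioligand binding relative to DMSO baseline.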 In outline: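 Cell-free radioligand displacement, human colonic membranes, 1 h exposure. Filter radiodetection read-out. Single-concentration duplicates (25 uM), then concentration-response for actives; DMSO negative control.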
Chain of human Peripheral-type Benzodiazepine Receptor (PBR), TSPO (gene 706) (P30536 whole entry, looked up): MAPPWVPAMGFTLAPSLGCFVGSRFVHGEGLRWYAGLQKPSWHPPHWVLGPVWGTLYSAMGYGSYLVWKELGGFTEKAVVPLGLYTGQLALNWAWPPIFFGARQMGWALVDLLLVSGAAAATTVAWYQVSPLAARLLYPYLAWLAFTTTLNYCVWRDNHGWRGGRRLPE

Assay [11] addresses rat Peripheral-type Benzodiazepine Receptor (PBR), Tspo (gene 24230) (UniProt P16257). Nature of the assay: NVS_MP_rPBR: NovaScreen (NVS) Membrane Protein Assay for rat Peripheral-type Benzodiazepine Receptor (PBR) (AID 2283335). In outline: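 Single-concentration duplicate screening at 25 uM preceded concentration-series retesting of actives. Binding of a specific radioligand to rat kidney membrane PBR was read by filtration radiodetection after 1 h, with plate-wise positive and negative controls.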

For the next assay, the system named is NCBI gene 100848466. Nature of the assay: NVS_NR_bPR: NovaScreen (NVS) Nuclear Receptor Binding Assay for bovine Progextron Receptor (PR) (AID 2283343).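 Note: actives lower bound radioligand signal below DMSO meaning displacement of the label.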 In outline:
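Scintillation counts of bound radioligand were read 18 hours after chemical addition to membranes extracted from bovine uterus. Displacement was scored as loss of signal relative to DMSO controls. Screening began at 25 uM in duplicate.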

Assay [12] addresses bovine Estrogen Receptor (ER), ESR1 (gene 407238) (UniProt P49884). Nature of the assay: NVS_NR_bER: NovaScreen (NVS) Nuclear Receptor Binding Assay for bovine Estrogen Receptor (ER) (AID 2283345).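 Note: actives lower the bound radioligand count which means they displace the ER ligand.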 The essentials: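 Cell-free radioligand binding with receptor from bovine uterine membranes, read by scintillation counting 18 h after dosing. Loss of specific binding was scored against DMSO; primary screen at 25 uM in duplicate, actives then run as concentration series.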

Assay [13] has as its target rat Thyrotropin Releasing Hormone Receptor (TRH), Trhr (gene 25570) (UniProt Q01717). Nature of the assay: NVS_GPCR_rTRH: NovaScreen (NVS) G Protein-Coupled Receptor Assay for rat Thyrotropin Releasing Hormone Receptor (TRH) (AID 2283329).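 Note: hit means lower bound tracer signal versus DMSO baseline.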 In outline: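 Cell-free radioligand binding on rat forebrain membranes; bound tracer measured by filter-based scintillation counting 4 hours after dosing. Loss of signal versus DMSO baseline indicates displacement; primary screen at 25 uM in duplicate, actives then run in concentration series.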

Assay [14] concerns the target human Constitutive Androstane Receptor (CAR), NR1I3 (gene 9970) (UniProt Q14994). Nature of the assay: NVS_NR_hCAR_Agonist: NovaScreen (NVS) Nuclear Receptor Binding Assay for human Constitutive Androstane Receptor Agonism (CAR) (AID 2283328). In outline: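 Actives from a 25 uM duplicate screen were retested in singleton concentration series to 50 uM max. Biochemical TR-FRET assay on extracted CAR protein measured 1 h post-dose, with signal increase over DMSO control.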

In assay [15] the target is human Serotonin, 5-Hydroxytryptamine Receptor 3 (5HT3), HTR3A (gene 3359) (UniProt P46098). Nature of the assay: NVS_LGIC_h5HT3: NovaScreen (NVS) Ligand-Gated Ion Channel Assay for human Serotonin, 5-Hydroxytryptamine Receptor 3 (5HT3) (AID 2283325). In outline: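 Initially tested at 25 uM in duplicate, then up to 50 uM in concentration-response for actives, compounds competed with a radioligand for HEK293-derived human 5-HT3 receptor. Bound counts were measured by filtration and scintillation at 1 h; loss of signal versus DMSO.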
Chain of human Serotonin, 5-Hydroxytryptamine Receptor 3 (5HT3), HTR3A (gene 3359) (P46098 whole entry, looked up): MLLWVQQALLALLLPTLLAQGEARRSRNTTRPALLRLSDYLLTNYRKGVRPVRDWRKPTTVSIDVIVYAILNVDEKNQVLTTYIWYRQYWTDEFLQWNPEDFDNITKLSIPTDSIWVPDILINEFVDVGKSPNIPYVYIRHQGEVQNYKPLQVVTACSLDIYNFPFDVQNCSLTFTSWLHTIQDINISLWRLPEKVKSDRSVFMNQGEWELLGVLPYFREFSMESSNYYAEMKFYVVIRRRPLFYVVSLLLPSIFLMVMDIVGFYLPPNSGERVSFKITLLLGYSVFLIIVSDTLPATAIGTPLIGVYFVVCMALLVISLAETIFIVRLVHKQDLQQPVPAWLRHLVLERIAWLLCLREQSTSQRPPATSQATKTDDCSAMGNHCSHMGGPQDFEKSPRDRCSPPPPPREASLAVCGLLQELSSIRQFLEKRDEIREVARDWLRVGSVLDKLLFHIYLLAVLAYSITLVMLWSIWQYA

Assay [16] deals with bovine Gamma-Aminobutyric Acid Type A Receptor Agonist (GABAR Agonist), GABRA1 (gene 780973) (UniProt P08219). Nature of the assay: NVS_LGIC_bGABAR_Agonist: NovaScreen (NVS) Ligand-Gated Ion Channel Assay for bovine Gamma-Aminobutyric Acid Type A Receptor Agonist (GABAR Agonist) (AID 2283338). In outline: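 Radioligand binding to bovine cerebellar membranes in agonist format, read by filter-based scintillation counting after 1 h. Primary screen in duplicate at 25 uM, with actives followed in concentration series. Gain of signal versus DMSO.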

Records with an inconclusive call do not appear. Active and inactive are the calls of the source. Rule for the calls: active = hit-call score of the fitted dose curve at least 0.9, where 1 is the maximum; inconclusive = response in the unintended direction; inactive = score below 0.9.

Chain of rat Peripheral-type Benzodiazepine Receptor (PBR), Tspo (gene 24230) (P16257 whole entry, looked up): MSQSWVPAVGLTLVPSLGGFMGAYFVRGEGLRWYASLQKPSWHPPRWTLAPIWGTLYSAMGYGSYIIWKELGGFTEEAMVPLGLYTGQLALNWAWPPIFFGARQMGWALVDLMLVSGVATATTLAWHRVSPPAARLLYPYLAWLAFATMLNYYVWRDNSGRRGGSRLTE
Chain of rat Thyrotropin Releasing Hormone Receptor (TRH), Trhr (gene 25570) (Q01717 whole entry, looked up): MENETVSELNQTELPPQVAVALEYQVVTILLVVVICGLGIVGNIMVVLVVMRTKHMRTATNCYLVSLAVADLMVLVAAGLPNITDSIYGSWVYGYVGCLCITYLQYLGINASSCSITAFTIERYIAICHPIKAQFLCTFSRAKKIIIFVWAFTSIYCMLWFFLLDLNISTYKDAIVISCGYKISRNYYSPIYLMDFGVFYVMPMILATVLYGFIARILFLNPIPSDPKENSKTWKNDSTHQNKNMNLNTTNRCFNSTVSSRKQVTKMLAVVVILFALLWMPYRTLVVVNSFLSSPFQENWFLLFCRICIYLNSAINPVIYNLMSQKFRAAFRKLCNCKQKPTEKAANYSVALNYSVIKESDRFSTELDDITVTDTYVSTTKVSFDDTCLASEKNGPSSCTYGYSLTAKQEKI
Chain of human Constitutive Androstane Receptor (CAR), NR1I3 (gene 9970) (Q14994 whole entry, looked up): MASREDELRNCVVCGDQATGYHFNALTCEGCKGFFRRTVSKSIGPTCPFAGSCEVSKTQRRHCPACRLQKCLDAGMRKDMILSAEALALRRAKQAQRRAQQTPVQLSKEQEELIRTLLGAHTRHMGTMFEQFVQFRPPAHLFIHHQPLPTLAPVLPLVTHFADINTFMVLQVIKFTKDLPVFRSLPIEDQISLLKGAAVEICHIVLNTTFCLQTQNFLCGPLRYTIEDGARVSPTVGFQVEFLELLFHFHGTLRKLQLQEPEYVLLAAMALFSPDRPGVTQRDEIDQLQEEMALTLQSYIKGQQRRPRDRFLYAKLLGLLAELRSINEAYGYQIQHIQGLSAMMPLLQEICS
Chain of Voltage-gated inwardly rectifying potassium channel KCNH2 (Homo sapiens) (Q12809 whole entry, looked up): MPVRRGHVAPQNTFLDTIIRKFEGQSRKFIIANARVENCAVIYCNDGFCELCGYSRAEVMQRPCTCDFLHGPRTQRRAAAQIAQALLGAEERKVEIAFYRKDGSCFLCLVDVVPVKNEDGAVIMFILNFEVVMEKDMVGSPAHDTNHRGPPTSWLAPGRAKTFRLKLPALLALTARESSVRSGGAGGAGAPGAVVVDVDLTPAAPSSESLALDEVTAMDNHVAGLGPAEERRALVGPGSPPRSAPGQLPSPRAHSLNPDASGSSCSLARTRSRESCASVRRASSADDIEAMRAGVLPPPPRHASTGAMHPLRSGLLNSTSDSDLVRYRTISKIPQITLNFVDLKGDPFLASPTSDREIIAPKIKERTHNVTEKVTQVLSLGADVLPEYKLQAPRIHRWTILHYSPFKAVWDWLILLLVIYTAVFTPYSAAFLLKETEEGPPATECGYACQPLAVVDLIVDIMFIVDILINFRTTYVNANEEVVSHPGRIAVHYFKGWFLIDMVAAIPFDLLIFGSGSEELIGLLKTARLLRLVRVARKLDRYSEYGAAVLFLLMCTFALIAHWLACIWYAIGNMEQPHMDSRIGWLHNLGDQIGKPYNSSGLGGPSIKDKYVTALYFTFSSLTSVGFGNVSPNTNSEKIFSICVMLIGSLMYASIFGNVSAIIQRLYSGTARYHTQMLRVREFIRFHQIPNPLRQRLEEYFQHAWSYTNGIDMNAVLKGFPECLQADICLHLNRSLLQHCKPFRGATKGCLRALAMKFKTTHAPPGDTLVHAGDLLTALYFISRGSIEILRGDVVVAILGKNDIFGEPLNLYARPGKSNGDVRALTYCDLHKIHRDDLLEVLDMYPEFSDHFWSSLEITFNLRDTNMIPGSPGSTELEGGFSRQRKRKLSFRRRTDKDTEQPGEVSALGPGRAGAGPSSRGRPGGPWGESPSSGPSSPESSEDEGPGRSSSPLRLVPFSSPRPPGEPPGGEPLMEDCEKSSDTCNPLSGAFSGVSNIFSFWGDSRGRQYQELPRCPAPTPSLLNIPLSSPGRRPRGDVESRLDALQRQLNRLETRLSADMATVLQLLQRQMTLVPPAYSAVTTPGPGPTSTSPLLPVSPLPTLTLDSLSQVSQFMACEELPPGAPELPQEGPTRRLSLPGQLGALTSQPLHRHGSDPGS
Chain of Small conductance calcium-activated potassium channel protein 1 (Rattus norvegicus) (P70606 whole entry, looked up): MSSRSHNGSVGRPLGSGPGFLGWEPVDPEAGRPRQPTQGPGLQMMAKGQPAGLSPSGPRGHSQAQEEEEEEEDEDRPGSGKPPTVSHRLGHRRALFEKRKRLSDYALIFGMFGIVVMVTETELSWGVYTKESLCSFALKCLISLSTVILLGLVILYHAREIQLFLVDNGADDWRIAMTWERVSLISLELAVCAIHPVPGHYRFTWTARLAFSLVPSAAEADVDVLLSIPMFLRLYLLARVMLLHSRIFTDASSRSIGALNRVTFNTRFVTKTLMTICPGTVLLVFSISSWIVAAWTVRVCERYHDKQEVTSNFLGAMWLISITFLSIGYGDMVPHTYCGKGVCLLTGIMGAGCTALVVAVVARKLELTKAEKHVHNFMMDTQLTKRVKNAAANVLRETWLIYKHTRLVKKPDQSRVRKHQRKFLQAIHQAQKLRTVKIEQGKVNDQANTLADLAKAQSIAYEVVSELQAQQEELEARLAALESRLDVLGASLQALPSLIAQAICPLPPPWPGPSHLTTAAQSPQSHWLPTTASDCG
Chain of rat Gamma-Aminobutyric Acid Type A Receptor, Non-Selective (GABAR-NonSelective), Gabra1 (gene 29705) (P62813 whole entry, looked up): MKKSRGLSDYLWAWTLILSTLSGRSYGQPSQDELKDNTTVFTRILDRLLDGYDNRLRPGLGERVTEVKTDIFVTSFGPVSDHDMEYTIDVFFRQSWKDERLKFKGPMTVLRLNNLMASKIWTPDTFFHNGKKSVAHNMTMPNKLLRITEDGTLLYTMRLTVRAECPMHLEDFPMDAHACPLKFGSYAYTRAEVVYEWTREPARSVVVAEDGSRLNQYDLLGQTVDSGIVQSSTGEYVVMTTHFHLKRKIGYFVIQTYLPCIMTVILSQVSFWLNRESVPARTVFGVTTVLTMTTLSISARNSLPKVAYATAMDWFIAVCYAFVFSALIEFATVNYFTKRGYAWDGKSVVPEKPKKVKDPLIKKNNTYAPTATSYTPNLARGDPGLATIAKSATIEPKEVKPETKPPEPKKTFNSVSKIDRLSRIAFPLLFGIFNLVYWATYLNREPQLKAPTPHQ
Chain of rat Glutamate, AMPA Site (AMPA), Gria1 (gene 50592) (P19490 whole entry, looked up): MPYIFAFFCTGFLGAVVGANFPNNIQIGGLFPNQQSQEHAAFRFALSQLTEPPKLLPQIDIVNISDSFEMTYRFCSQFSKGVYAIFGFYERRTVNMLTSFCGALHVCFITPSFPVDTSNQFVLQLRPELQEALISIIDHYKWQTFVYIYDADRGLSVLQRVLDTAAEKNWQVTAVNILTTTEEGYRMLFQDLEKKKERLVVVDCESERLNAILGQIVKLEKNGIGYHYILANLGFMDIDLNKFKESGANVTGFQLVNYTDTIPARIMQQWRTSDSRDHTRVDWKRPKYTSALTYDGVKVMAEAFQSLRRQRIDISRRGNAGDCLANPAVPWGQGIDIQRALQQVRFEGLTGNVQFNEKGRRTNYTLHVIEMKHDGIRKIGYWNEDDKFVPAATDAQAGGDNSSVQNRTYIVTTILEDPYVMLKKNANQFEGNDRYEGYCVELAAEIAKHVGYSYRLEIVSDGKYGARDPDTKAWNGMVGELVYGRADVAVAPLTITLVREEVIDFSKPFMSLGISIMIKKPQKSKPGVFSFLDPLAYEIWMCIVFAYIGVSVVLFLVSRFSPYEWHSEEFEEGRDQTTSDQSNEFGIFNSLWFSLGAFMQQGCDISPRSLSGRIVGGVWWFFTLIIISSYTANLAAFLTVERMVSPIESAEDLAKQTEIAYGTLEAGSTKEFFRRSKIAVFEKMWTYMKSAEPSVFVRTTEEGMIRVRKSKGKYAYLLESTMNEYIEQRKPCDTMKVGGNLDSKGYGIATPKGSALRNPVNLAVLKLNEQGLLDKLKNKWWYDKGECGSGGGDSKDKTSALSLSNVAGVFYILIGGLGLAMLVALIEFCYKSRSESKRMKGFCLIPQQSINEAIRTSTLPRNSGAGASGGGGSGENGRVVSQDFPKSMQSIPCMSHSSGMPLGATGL

Broadly, the AC50 is the concentration at which the activity in the assay is half-maximal. For the compound `CN(C)C(=O)C1(N2CCCCC2)CCN(CC[C@@]2(c3ccc(Cl)c(Cl)c3)CN(C(=O)c3ccccc3)CCO2)CC1`, the AC50 in assay [1] was 4.68 µM (active); in assay [2], 2 µM (active); in assay [3] it was 29.3 µM (active); in assay [4], 8.74 µM (active); in [6], 0.27 µM (active); in [8], 1.08 µM (active). The result in assay [5], in assay [7] and in [9] was inactive.
Take `CCN(Cc1cccnc1)C(=O)c1cccc(Cl)c1[C@]1(C)C(=O)N(Cc2ccc(OC)cc2OC)c2ccc(Cl)cc21`: the AC50 in assay [2] is 16.8 µM (active); in assay [10] it was 1.07 µM (active); in [11], 1.69 µM (active); in [6] it was 12.6 µM (active); in [8], 1.12 µM (active); in the assay with NCBI gene 100848466, 2.77 µM (active). Moreover, the result in assay [5] and in [12] was inactive.
In the case of `O=C1c2ccccc2C(=O)N1CCc1noc(-c2ccc(CN3CCCCCC3)s2)n1`, the outcome in [13] and in assay [11] was inactive. Also, the values for the AC50 in [6] and in assay [8] were 7.22 µM (active) and 8.06 µM (active), respectively.
`Cc1oc2c(NC(=O)c3c(Cl)cccc3Cl)cccc2c1C(C)(C)O`: in [13], the compound was called inactive. Besides, the AC50 in assay [10] was 1.26 µM (active); in assay [11] it was 2.5 µM (active); in assay [9], 34.6 µM (active).
As to `CCCCCCCCCC(=O)O`, the call in assay [1] was inactive.
Turning to `Cc1c2ccccc2c(C)c2c1ccc1ccccc12`, the result in [14], in [9] and in [12] was inactive. Besides, the figures for the AC50 (in [10]; in assay [11]; in the assay on NCBI gene 100848466) were 14.6 µM (active), 1.69 µM (active) and 9.4 µM (active), respectively.
Take `CCOC(=O)O[C@H](C)OC(=O)c1ccc2c(c1)cc(C(=O)NC1CCN(C(C)C)CC1)n2Cc1cc(-c2ccc(Cl)s2)on1`: in assay [15], the result was inactive. Besides, the half-maximal activity concentration (AC50) was 0.925 µM (active) in [4], 9.12 µM (active) in assay [6], 11.8 µM (active) in assay [16] and 13.3 µM (active) in assay [8].
Consider `CC(C)(O)c1ccc(CNC(=O)c2cccnc2Oc2ccc3nonc3c2)cc1`, for which, in assay [15], the compound was classed as inactive. In addition, the AC50 was 2.34 µM (active) in assay [10] and 7.64 µM (active) in assay [11].
Turning to `CC(O)CC(C)(C)O` (stereo not drawn), the outcome in [13] was inactive.
For the compound `O=C(O)Cn1c(=O)n(Cc2ccc(Br)cc2F)c(=O)c2ccc(Cl)cc21`, the compound was called inactive in [3] and in assay [10].
